# Measurements taken from PubChem BioAssay AID1159580 (chemical genetic matrix, 2015).
# The campaign covered roughly 5,500 compounds. About 2,000 (36%) were called active. Another 18% or so got no clear call; they are omitted. This is one part of the list. Values without a mark were called inactive. Rule as the data show it: active = normalized growth mostly below about 0.91 (no sharp cut-off); inconclusive = no clear call, values can overlap the other calls; inactive = mostly above about 0.92.
# Experiment: chemical genetic growth profiling, strain panel (AID 1159580);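 also: tested at 20 µM; growth read once vehicle control cultures reached saturation at 30 °C; 1 = growth at the plate median or of vehicle wells; lower values mean less growth of the strain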
# Settings: S. cerevisiae deletion strains, growth OD
compound,measurement,setting,value
COP(=S)(OC)Oc1ccc(SC)c(C)c1,normalized growth,"locus YAL013W, strain DEP1, hits give low values",1
same,normalized growth,"locus YAL021C, strain ccr4, hits give low values",1.07
same,normalized growth,"locus YAL026C, strain drs2, hits give low values",0.984
same,normalized growth,"locus YAL030W, strain snc1, hits give low values",1
same,normalized growth,"locus YBL061C, strain skt5, hits give low values",0.981
same,normalized growth,"locus YBR009C, strain hhf1, hits give low values",0.904 (active)
same,normalized growth,"locus YBR021W, strain FUR4, hits give low values",0.98
same,normalized growth,"locus YBR023C, strain chs3, hits give low values",0.973
same,normalized growth,"locus YBR171W, strain sec66, hits give low values",0.992
same,normalized growth,"locus YBR229C, strain ROT2, hits give low values",1.02
same,normalized growth,"locus YBR231C, strain swc5, hits give low values",1.03
same,normalized growth,"locus YBR279W, strain paf1, hits give low values",1.01
same,normalized growth,"locus YCL011C, strain gbp2, hits give low values",0.955
same,normalized growth,"locus YCL016C, strain dcc1, hits give low values",0.954
same,normalized growth,"locus YCL029C, strain bik1, hits give low values",0.988
same,normalized growth,"locus YCL069W, strain vba3, hits give low values",0.981
same,normalized growth,"locus YCR088W, strain abp1, hits give low values",1
same,normalized growth,"locus YDL005C, strain med2, hits give low values",1.01
same,normalized growth,"locus YDL035C, strain GPR1, hits give low values",1.01
same,normalized growth,"locus YDL040C, strain nat1, hits give low values",1
same,normalized growth,"locus YDL074C, strain BRE1, hits give low values",1.01
same,normalized growth,"locus YDL101C, strain DUN1, hits give low values",1.03
same,normalized growth,"locus YDL134C, strain PPH21, hits give low values",1.02
same,normalized growth,"locus YDL185W, strain tfp1, hits give low values",0.986
same,normalized growth,"locus YDL192W, strain arf1, hits give low values",0.989
same,normalized growth,"locus YDR001C, strain nth1, hits give low values",0.999
same,normalized growth,"locus YDR069C, strain doa4, hits give low values",1.02
same,normalized growth,"locus YDR101C, strain arx1, hits give low values",0.988
same,normalized growth,"locus YDR137W, strain rgp1, hits give low values",0.94
same,normalized growth,"locus YDR150W, strain NUM1, hits give low values",1.02
same,normalized growth,"locus YDR159W, strain sac3, hits give low values",0.919
same,normalized growth,"locus YDR162C, strain NBP2, hits give low values",1.01
same,normalized growth,"locus YDR195W, strain ref2",1.2 [resistant] (active)
same,normalized growth,"locus YDR297W, strain sur2, hits give low values",1.01
same,normalized growth,"locus YDR318W, strain mcm21, hits give low values",0.99
same,normalized growth,"locus YDR334W, strain swr1, hits give low values",1.01
same,normalized growth,"locus YDR335W, strain msn5, hits give low values",1.01
same,normalized growth,"locus YDR388W, hits give low values",0.991
same,normalized growth,"locus YDR392W, strain spt3, hits give low values",0.766
same,normalized growth,"locus YDR502C, strain sam2, hits give low values",1
same,normalized growth,"locus YEL003W, strain gim4, hits give low values",1
same,normalized growth,"locus YEL037C, strain rad23, hits give low values",1
same,normalized growth,"locus YEL061C, strain CIN8 (second series), hits give low values",1
same,normalized growth,"locus YEL061C, strain CIN8, hits give low values",1.01
same,normalized growth,"locus YER015W, strain faa2, hits give low values",0.995
same,normalized growth,"locus YER016W, strain bim1, hits give low values",0.978
same,normalized growth,"locus YER110C, hits give low values",0.986
same,normalized growth,"locus YER111C, strain swi4, hits give low values",1.01
same,normalized growth,"locus YER155C, strain BEM2 (second series), hits give low values",0.951
same,normalized growth,"locus YER155C, strain BEM2, hits give low values",1.02
same,normalized growth,"locus YER167W, strain BCK2, hits give low values",1
same,normalized growth,"locus YFR010W, strain ubp6, hits give low values",1.03
same,normalized growth,"locus YGL078C, strain dbp3, hits give low values",0.981
same,normalized growth,"locus YGL086W, strain mad1, hits give low values",0.991
same,normalized growth,"locus YGL167C, strain pmr1, hits give low values",0.993
same,normalized growth,"locus YGL173C, strain kem1, hits give low values",0.988
same,normalized growth,"locus YGL227W, strain vid30, hits give low values",1.01
same,normalized growth,"locus YGL240W, strain doc1, hits give low values",0.989
same,normalized growth,"locus YGL248W, strain PDE1, hits give low values",1.03
same,normalized growth,"locus YGL253W, strain hxk2, hits give low values",0.955
same,normalized growth,"locus YGR078C, strain PAC10, hits give low values",0.999
same,normalized growth,"locus YGR135W, strain pre9, hits give low values",0.987
same,normalized growth,"locus YGR229C, strain SMI1, hits give low values",0.984
same,normalized growth,"locus YGR252W, strain gcn5, hits give low values",0.922
same,normalized growth,"locus YHR013C, strain ard1, hits give low values",1.02
same,normalized growth,"locus YHR027C, strain rpn1, hits give low values",0.998
same,normalized growth,"locus YHR030C, strain SLT2, hits give low values",1.02
same,normalized growth,"locus YHR079C, strain IRE1 (second series), hits give low values",0.99
same,normalized growth,"locus YHR094C, strain hxt1, hits give low values",0.984
same,normalized growth,"locus YHR129C, strain ARP1, hits give low values",1.01
same,normalized growth,"locus YHR142W, strain chs7, hits give low values",0.912
same,normalized growth,"locus YHR200W, strain rpn10, hits give low values",0.977
same,normalized growth,"locus YIL066C, strain RNR3, hits give low values",1
same,normalized growth,"locus YIL073C, strain SPO22, hits give low values",0.954
same,normalized growth,"locus YIL125W, strain kgd1, hits give low values",0.996
same,normalized growth,"locus YIR030C, strain dcg1, hits give low values",0.988
same,normalized growth,"locus YJL092W, strain hpr5, hits give low values",0.992
same,normalized growth,"locus YJL095W, strain BCK1 (second series), hits give low values",0.97
same,normalized growth,"locus YJL095W, strain BCK1, hits give low values",0.983
same,normalized growth,"locus YJL115W, strain asf1, hits give low values",1.02
same,normalized growth,"locus YJL129C, strain trk1, hits give low values",0.958
same,normalized growth,"locus YJL134W, strain LCB3, hits give low values",1.02
same,normalized growth,"locus YJL154C, strain vps35, hits give low values",1.01
same,normalized growth,"locus YJL164C, strain tpk1, hits give low values",0.935
same,normalized growth,"locus YJL166W, strain qcr8, hits give low values",0.974
same,normalized growth,"locus YJL168C, strain set2, hits give low values",0.991
same,normalized growth,"locus YJL187C, strain SWE1 (second series), hits give low values",1.01
same,normalized growth,"locus YJR043C, strain POL32, hits give low values",1
